Experimental data published in PubChem BioAssay AID1159580 (chemical genetic matrix, 2015).
Where “and” joins values, the source holds several entries; their conditions need not be identical. Equal values may be shown once. The campaign covered roughly 5,500 compounds. About 2,000 (36%) were called active. Another 18% or so got no clear call; they are omitted. Rule as the data show it: active = normalized growth mostly below about 0.91 (no sharp cut-off); inconclusive = no clear call, values can overlap the other calls; inactive = mostly above about 0.92. The list shows a part of the results.

Assay: chemical genetic growth profiling, strain panel (AID 1159580);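 also: tested at 20 µM; growth read once vehicle control cultures reached saturation at 30 °C; 1 = growth at the plate median or of vehicle wells; lower values mean less growth of the strain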
Conditions: S. cerevisiae deletion strains, growth OD

Measured: normalized growth

CC(C)CCCC(C)[C@H]1CCC2C3C(=O)C=C4C[C@@H](O)CC[C@]4(C)C3CC[C@@]21C (some centres not stated)
active: locus YGL240W, strain doc1, stronger effect = lower value 1.13 [resistant]
inactive: locus YAL013W, strain DEP1, stronger effect = lower value 1.02 | locus YAL021C, strain ccr4, stronger effect = lower value 0.974 | locus YAL026C, strain drs2, stronger effect = lower value 1.02 | locus YAL030W, strain snc1, stronger effect = lower value 0.996 | locus YBL061C, strain skt5, stronger effect = lower value 1.01 | locus YBR009C, strain hhf1, stronger effect = lower value 1.06 | locus YBR021W, strain FUR4, stronger effect = lower value 1.05 | locus YBR023C, strain chs3, stronger effect = lower value 1.01 | locus YBR171W, strain sec66, stronger effect = lower value 1 | locus YBR229C, strain ROT2, stronger effect = lower value 1.06 | locus YBR231C, strain swc5, stronger effect = lower value 1.05 | locus YBR279W, strain paf1, stronger effect = lower value 1.01 | locus YCL011C, strain gbp2, stronger effect = lower value 0.994 | locus YCL016C, strain dcc1, stronger effect = lower value 1 | locus YCL029C, strain bik1, stronger effect = lower value 1.03 | locus YCL061C, strain MRC1, stronger effect = lower value 1.01 | locus YCL069W, strain vba3, stronger effect = lower value 0.996 | locus YCR088W, strain abp1, stronger effect = lower value 0.991 | locus YDL005C, strain med2, stronger effect = lower value 0.994 | locus YDL035C, strain GPR1, stronger effect = lower value 1.04 | locus YDL040C, strain nat1, stronger effect = lower value 0.982 | locus YDL074C, strain BRE1, stronger effect = lower value 1.04 | locus YDL101C, strain DUN1, stronger effect = lower value 1.04 | locus YDL185W, strain tfp1, stronger effect = lower value 1.04 | locus YDL192W, strain arf1, stronger effect = lower value 1.06 | locus YDR001C, strain nth1, stronger effect = lower value 1.01 | locus YDR069C, strain doa4, stronger effect = lower value 1 | locus YDR101C, strain arx1, stronger effect = lower value 1.04 | locus YDR137W, strain rgp1, stronger effect = lower value 0.946 | locus YDR150W, strain NUM1, stronger effect = lower value 1.01 | locus YDR159W, strain sac3, stronger effect = lower value 1.06 | locus YDR162C, strain NBP2, stronger effect = lower value 1.07 | locus YDR195W, strain ref2 0.997 | locus YDR297W, strain sur2, stronger effect = lower value 0.996 | locus YDR318W, strain mcm21, stronger effect = lower value 1.03 | locus YDR334W, strain swr1, stronger effect = lower value 0.975 | locus YDR335W, strain msn5, stronger effect = lower value 1.01 | locus YDR388W, stronger effect = lower value 1.02 | locus YDR392W, strain spt3, stronger effect = lower value 0.968 | locus YDR502C, strain sam2, stronger effect = lower value 1.02 | locus YEL003W, strain gim4, stronger effect = lower value 0.996 | locus YEL037C, strain rad23, stronger effect = lower value 1.01 | locus YEL061C, strain CIN8 (second series), stronger effect = lower value 1 | locus YEL061C, strain CIN8, stronger effect = lower value 1.01 | locus YER015W, strain faa2, stronger effect = lower value 1.01 | locus YER016W, strain bim1, stronger effect = lower value 0.994 | locus YER110C, stronger effect = lower value 1.04 | locus YER111C, strain swi4, stronger effect = lower value 1 | locus YER155C, strain BEM2 (second series), stronger effect = lower value 1.03 | locus YER155C, strain BEM2, stronger effect = lower value 1.01 | locus YER167W, strain BCK2, stronger effect = lower value 1.03 | locus YFR010W, strain ubp6, stronger effect = lower value 1.02 | locus YGL078C, strain dbp3, stronger effect = lower value 1.04 | locus YGL086W, strain mad1, stronger effect = lower value 1.01 | locus YGL167C, strain pmr1, stronger effect = lower value 1.01 | locus YGL173C, strain kem1, stronger effect = lower value 1 | locus YGL227W, strain vid30, stronger effect = lower value 1.01 | locus YGL248W, strain PDE1, stronger effect = lower value 1.04 | locus YGL253W, strain hxk2, stronger effect = lower value 0.93 | locus YGR135W, strain pre9, stronger effect = lower value 1.04 | locus YGR229C, strain SMI1, stronger effect = lower value 1.08 | locus YGR252W, strain gcn5, stronger effect = lower value 1.05 | locus YHR013C, strain ard1, stronger effect = lower value 1.02 | locus YHR027C, strain rpn1, stronger effect = lower value 0.992 | locus YHR030C, strain SLT2, stronger effect = lower value 1.01 and 0.966 | locus YHR079C, strain IRE1 (second series), stronger effect = lower value 1.02 | locus YHR079C, strain IRE1, stronger effect = lower value 1.01 | locus YHR094C, strain hxt1, stronger effect = lower value 1.04 | locus YHR129C, strain ARP1, stronger effect = lower value 1.03 | locus YHR142W, strain chs7, stronger effect = lower value 0.918 | locus YHR200W, strain rpn10, stronger effect = lower value 1 | locus YIL066C, strain RNR3, stronger effect = lower value 1.04 | locus YIL073C, strain SPO22, stronger effect = lower value 1.28 | locus YIL125W, strain kgd1, stronger effect = lower value 1.02 | locus YIR030C, strain dcg1, stronger effect = lower value 1.04 | locus YJL092W, strain hpr5, stronger effect = lower value 0.996 | locus YJL095W, strain BCK1 (second series), stronger effect = lower value 0.998 | locus YJL095W, strain BCK1, stronger effect = lower value 1.05 and 0.966 | locus YJL115W, strain asf1, stronger effect = lower value 1.01 | locus YJL129C, strain trk1, stronger effect = lower value 0.958 | locus YJL134W, strain LCB3, stronger effect = lower value 1.01 | locus YJL154C, strain vps35, stronger effect = lower value 1.01 | locus YJL164C, strain tpk1, stronger effect = lower value 0.966 | locus YJL166W, strain qcr8, stronger effect = lower value 1 | locus YJL168C, strain set2, stronger effect = lower value 1.03 | locus YJL187C, strain SWE1 (second series), stronger effect = lower value 1.04
